Laboratory results reported in the supplement of paper PMC11732987, “Enantioselective OTUD7B fragment discovery through chemoproteomics screening and high-throughput optimisation” (Communications Chemistry, 2025).

Legend:
Assay in all cases: log2 ratio of Biotin-Ahx-Ub-VS probe labelling (fragment/DMSO); higher = less target engagement (more negative = stronger competition), active = hit call of the paper (q ≤ 0.05, log2 ratio ≤ -1)
Settings in all cases: compound concentration: 200 uM; treatment time: 3 h
USP34 = USP34 (UniProt Q70CQ2)
Summary of the method: (§1)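 Each value is an average log2 ratio of fragment to vehicle, tested by unpaired t-test. The underlying Spectronaut label-free quantities were global-median-normalised, and only proteins with ≥2 unique peptides were included. Triplicate HEK293T lysate samples (495 µg) were exposed to fragment at 200 µM or vehicle for 3 h, then to Biotin-Ahx-Ub-VS at 0.5 µM final for 1 h, before NeutrAvidin enrichment of labelled DUBs, LysC and trypsin digestion, and diaPASEF LC-MS/MS.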

USP36 = biological target: T1, USP36 (UniProt Q9P275)
T1 sequence (whole entry): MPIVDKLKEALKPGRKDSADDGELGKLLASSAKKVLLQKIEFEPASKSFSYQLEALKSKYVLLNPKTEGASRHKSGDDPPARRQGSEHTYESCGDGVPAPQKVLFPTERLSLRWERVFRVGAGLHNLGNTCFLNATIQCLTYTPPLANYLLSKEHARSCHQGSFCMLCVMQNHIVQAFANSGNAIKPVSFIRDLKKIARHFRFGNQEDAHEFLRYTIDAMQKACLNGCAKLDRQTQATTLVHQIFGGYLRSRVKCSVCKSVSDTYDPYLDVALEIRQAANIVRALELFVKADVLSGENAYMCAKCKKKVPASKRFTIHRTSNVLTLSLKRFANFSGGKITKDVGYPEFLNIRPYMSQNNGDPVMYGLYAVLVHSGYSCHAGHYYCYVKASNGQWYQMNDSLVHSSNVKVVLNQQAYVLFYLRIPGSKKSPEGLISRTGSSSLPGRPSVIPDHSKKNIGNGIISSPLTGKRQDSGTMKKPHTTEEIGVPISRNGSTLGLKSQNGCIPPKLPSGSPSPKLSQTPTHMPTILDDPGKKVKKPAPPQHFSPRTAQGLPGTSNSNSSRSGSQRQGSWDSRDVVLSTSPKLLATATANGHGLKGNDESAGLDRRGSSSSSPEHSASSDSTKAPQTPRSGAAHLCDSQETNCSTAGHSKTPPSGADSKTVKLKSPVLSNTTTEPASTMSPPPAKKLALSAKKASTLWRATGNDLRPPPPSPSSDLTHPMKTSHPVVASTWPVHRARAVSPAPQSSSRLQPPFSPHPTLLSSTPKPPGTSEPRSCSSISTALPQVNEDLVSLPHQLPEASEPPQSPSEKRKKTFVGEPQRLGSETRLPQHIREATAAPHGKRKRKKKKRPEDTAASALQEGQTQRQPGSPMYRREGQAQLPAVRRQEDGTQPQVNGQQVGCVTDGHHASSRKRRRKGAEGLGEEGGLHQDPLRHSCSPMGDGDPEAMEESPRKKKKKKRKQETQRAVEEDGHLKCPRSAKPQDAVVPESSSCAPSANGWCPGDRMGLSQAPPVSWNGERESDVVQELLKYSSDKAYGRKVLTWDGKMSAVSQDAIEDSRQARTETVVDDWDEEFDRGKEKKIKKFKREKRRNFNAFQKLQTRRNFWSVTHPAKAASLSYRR
Summary of the method: as §1

USP38 = biological target: T2, USP38 (UniProt Q8NB14)
T2 sequence (whole entry): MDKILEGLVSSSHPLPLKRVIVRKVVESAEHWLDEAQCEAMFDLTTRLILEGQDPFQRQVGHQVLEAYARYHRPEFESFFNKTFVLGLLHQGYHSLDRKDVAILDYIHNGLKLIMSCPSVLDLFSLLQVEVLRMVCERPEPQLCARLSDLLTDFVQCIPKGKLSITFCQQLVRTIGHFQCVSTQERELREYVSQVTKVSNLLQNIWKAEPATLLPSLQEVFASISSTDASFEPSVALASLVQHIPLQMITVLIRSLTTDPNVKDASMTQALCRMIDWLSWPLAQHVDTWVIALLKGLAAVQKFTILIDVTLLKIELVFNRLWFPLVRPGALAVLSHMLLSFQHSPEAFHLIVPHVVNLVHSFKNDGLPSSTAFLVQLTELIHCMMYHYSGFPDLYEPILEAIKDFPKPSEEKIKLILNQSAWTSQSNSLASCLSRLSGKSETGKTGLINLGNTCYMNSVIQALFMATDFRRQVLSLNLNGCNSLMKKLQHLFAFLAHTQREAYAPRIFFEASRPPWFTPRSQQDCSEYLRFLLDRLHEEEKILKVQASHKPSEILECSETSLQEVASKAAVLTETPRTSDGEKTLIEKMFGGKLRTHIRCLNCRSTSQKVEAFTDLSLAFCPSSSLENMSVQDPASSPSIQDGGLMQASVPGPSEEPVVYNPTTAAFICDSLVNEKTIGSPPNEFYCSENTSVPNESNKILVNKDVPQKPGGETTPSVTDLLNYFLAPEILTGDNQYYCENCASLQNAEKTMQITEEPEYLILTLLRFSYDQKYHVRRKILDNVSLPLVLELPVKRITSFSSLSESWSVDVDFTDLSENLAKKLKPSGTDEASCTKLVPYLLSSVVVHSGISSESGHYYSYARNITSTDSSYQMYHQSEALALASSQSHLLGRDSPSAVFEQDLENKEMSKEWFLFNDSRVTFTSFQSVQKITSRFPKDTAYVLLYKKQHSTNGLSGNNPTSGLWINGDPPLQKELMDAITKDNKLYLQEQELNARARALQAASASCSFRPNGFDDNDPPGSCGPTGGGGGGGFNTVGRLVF
Summary of the method: as §1

USP39 = biological target: T3, USP39 (UniProt Q53GS9)
T3 sequence (whole entry): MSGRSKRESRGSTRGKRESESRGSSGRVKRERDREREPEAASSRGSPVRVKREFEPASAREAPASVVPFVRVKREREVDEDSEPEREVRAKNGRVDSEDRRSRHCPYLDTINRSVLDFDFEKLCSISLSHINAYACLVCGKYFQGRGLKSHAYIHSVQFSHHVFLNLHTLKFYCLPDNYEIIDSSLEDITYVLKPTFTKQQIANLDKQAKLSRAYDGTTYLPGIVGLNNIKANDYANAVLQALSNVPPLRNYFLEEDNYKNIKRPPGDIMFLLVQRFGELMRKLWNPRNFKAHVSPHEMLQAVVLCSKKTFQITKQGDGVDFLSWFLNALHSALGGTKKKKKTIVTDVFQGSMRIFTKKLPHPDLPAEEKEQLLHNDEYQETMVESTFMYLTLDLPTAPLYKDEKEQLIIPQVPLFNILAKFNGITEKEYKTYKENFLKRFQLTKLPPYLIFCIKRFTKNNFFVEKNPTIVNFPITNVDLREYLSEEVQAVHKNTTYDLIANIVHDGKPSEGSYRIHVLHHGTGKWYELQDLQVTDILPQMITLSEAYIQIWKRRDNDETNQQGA
Summary of the method: as §1

USP4 = biological target: T4, USP4 (UniProt Q13107)
T4 sequence (whole entry): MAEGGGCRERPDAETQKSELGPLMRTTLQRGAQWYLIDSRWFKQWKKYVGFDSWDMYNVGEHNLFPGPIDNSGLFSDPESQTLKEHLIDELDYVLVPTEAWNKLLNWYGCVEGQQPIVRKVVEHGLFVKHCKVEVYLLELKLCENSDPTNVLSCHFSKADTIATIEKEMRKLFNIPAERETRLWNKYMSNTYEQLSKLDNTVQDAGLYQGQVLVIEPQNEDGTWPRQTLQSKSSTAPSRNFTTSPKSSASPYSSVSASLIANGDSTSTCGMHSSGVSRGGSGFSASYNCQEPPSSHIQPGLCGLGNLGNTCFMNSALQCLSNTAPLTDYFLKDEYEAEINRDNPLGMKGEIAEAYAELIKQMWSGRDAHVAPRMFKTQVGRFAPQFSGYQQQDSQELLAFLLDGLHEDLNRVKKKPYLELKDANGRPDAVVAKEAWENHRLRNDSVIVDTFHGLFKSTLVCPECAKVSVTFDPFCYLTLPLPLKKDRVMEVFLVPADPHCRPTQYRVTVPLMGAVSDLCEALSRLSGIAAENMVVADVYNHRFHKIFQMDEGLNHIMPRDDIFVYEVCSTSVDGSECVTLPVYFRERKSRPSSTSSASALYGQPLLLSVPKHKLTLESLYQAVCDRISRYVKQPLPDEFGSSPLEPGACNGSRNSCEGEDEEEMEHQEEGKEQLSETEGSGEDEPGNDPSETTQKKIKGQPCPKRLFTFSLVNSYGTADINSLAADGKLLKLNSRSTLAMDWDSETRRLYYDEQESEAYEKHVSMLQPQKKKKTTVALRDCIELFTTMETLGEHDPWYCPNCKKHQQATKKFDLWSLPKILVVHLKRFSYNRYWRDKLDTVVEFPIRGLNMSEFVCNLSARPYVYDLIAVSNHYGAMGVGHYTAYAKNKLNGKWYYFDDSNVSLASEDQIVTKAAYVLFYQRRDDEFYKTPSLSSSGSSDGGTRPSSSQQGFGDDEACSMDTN
Summary of the method: as §1

Measured: log2 ratio of Biotin-Ahx-Ub-VS probe labelling

Chain of USP34 (Q70CQ2 whole entry, the tested form may be a part): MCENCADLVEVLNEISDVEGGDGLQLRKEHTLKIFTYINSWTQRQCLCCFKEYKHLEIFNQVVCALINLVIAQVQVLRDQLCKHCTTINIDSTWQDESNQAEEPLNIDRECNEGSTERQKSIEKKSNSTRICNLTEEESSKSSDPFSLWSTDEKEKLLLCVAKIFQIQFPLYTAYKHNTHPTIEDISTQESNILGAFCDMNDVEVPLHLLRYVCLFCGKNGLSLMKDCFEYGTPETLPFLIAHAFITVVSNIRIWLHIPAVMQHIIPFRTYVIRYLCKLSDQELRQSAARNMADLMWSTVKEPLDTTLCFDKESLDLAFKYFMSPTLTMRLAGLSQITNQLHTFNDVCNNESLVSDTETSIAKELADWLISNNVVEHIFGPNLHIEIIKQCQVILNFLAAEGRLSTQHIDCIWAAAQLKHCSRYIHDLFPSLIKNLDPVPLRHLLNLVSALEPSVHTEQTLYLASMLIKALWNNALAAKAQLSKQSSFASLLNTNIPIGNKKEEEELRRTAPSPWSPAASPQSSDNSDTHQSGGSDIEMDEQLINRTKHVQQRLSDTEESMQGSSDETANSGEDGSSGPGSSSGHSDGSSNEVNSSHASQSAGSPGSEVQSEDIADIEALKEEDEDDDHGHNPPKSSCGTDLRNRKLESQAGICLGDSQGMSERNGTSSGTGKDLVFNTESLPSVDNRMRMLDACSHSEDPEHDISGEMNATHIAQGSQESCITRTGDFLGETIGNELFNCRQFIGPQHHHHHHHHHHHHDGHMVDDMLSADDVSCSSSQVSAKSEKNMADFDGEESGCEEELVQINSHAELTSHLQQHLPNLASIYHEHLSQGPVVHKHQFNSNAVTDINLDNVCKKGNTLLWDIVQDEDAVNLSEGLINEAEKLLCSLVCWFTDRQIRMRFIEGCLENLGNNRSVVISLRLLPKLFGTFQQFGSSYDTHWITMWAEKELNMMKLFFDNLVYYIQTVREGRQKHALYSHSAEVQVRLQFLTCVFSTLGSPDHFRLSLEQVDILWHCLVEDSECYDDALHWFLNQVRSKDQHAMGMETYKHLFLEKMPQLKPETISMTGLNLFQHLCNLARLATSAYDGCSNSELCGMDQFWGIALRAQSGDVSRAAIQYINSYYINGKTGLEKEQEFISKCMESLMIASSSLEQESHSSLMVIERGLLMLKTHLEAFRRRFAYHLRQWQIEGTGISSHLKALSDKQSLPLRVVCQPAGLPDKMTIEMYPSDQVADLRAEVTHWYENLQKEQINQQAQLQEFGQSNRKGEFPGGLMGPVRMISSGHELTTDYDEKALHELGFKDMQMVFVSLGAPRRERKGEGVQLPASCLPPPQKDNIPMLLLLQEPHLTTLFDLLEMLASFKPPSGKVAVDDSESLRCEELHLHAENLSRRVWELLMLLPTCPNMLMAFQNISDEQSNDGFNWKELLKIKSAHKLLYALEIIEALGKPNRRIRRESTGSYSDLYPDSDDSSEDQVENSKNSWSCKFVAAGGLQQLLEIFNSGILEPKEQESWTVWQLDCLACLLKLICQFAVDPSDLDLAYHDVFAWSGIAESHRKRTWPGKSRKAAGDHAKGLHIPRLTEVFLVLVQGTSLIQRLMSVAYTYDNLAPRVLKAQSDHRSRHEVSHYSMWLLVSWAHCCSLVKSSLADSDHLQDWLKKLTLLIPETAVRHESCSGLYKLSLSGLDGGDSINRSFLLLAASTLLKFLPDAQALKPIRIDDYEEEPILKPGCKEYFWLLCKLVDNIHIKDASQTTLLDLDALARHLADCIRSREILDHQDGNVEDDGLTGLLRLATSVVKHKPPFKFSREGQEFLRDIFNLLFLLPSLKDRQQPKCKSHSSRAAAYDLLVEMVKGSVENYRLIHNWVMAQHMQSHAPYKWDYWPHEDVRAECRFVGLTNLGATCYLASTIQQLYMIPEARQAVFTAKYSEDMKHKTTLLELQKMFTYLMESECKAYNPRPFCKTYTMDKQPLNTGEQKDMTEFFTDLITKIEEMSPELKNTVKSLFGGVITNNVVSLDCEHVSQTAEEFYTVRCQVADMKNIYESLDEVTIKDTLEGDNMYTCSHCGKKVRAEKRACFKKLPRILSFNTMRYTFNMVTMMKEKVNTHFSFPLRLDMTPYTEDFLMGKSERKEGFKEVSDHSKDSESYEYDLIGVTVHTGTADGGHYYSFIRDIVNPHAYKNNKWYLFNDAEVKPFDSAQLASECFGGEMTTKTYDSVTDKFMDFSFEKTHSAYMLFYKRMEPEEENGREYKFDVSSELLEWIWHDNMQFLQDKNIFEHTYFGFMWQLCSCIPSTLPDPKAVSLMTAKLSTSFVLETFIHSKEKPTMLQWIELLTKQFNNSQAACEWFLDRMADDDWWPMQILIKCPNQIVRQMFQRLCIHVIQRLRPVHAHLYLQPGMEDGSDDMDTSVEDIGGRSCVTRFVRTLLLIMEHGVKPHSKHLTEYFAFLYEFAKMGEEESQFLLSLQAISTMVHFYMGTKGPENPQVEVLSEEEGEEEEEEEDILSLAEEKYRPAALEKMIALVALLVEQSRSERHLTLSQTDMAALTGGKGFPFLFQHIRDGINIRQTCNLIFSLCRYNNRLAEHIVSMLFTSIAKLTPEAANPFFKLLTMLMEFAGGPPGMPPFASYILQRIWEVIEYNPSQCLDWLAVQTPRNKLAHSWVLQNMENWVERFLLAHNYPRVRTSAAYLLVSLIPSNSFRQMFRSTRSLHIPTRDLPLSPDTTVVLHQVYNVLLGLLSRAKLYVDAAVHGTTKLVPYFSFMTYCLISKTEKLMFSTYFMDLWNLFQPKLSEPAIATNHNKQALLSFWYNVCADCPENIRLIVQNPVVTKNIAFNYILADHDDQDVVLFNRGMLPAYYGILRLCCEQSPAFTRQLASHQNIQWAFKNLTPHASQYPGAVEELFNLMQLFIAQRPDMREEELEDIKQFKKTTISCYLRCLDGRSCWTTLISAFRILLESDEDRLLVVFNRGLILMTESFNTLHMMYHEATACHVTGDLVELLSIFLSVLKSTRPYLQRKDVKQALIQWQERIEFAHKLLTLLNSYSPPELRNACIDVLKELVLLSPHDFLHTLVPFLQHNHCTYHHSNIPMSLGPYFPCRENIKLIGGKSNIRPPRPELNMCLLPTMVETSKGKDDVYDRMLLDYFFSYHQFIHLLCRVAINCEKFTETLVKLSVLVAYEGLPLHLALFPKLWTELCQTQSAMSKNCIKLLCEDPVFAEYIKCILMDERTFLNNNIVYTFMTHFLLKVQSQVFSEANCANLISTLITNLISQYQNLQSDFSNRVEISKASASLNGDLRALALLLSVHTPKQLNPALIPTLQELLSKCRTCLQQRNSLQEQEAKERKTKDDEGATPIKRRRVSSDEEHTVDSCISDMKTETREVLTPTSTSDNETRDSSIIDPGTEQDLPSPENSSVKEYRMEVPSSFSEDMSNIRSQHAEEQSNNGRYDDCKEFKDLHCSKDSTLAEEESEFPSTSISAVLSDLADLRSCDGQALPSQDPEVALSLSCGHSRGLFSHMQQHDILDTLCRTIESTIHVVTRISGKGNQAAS

O=C(CCl)NC(Cn1ccccc1=O)c1ccccc1 (stereo not given)
inactive: USP34 -0.106 | USP36 0.132 | USP38 -0.000312 | USP39 -0.0137 | USP4 -0.127
